SMILES strings stand for the structures. Compounds without any hit were thinned out: in the full panel of roughly 83,000, 20% have a hit.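 Each cell line was grown in a 96-well plate and treated with one concentration of compound for 48 hours. Values below 10 were considered active.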 A number with no mark means an inactive call. The source made the active and inactive calls.

The subject of this assay is HCT-15 colon. Description: NCI-60 one-dose screen, 48 h (100 = growth as untreated, 0 = no growth, -100 = all killed). The conditions noted are these: 10 µM unless noted.
Consider `CC(=O)Nc1nc(C(=O)N2N=C(C)/C(=C/c3cccs3)C2=O)cs1`, for which the growth is 93.1%. In the case of `CN1C(=O)[C@H]2c3c1cccc3[C@@]13NC(=O)O[C@H]1[C@H](CCC3(C)C)C2(C)C` it was 93.6%.

In the case of `CC(=O)C1CCC(C)=CC1=O` (centres undefined), the growth was 99.4%. With `COc1cccc(-n2cc(-c3nc(Cl)c4ccccc4n3)nn2)c1` the figure was 98.2%.

Consider `Nc1c(C(=O)Nc2cccc(Cl)c2Cl)sc2nc3c(cc12)C(=O)CCC3`, for which the growth was 75.5%. In the case of `COc1cc(/C=C2\CCCC3=C2NC(C)=NC3c2cc(OC)c(OC)c(OC)c2)cc(OC)c1OC` (centres undefined) it was 4.23% (active); in that of `O=c1[nH]c(-c2cn(-c3ccc(Cl)cc3)nn2)nc2ccccc12`, 101%. With `CC/C(=C(\c1ccc(O)cc1)c1ccc(OCCN(C)CCN(C)C(=O)CCC(=O)c2c(C)[nH]c(/C=C3\N=C(c4ccc[nH]4)C=C3OC)c2C)cc1)c1ccccc1` the figure was 34.3%. In the case of `Cc1cc(Nc2nc(-c3ccncc3)nc3ccccc23)n[nH]1` it was 44.2%. As to `COc1cc(C2C=C(C)N=C3SC=CN32)cc(OC)c1OC` (centres undefined), the growth was 106%. In the case of `COC1=CC(c2ccc[nH]2)=N/C1=C\c1[nH]c(C)c(C(=O)CCC(=O)Oc2ccc3c(c2)CCC2C3CC[C@]3(C)[C@@H](O)CC[C@@H]23)c1C` (some centres undefined) it was -48% (active); in that of `Cc1ccc(Cn2c(-c3nonc3N)nc3ccccc32)cc1`, 50.5%. With `O=C(Nc1ccccc1)OCC1OCOC(COC(=O)Nc2ccccc2)C1OC(=O)Nc1ccccc1` (centres undefined), the growth was 51.7%.

Regarding `CC1=CNNc2c3ncnc-3ncn21`, the growth is 102%.

With `CCN(CC)c1cc(/C=C/c2ccc(OC)c(OC)c2)nc2cc(F)c(F)cc12`, the growth is 80.1%. For `CCCCCCCCCCCCOB(OCCCCCCCCCCCC)OCCCCCCCCCCCC`, the growth was 105%. For `c1ccn2nnnc2c1`, the growth is 99.8%. In the case of `Nc1c(C(=O)Nc2c(Cl)cccc2Cl)sc2nc3c(cc12)CCCCC3` it was 32.5%. Consider `COc1ccc(-n2c(C)cc(-c3ccccc3)c2C)cc1`, for which the growth was 37.9%. Regarding `COc1cc2c(cc1OC)C1(C)N(CC2)C(=O)OC1(C)C` (centres undefined), the growth was 101%.

As to `COc1ccc(/C=C/c2nc(N3CCOCC3)c3nc(Cl)c(Cl)cc3n2)cc1OC`, the growth is 97.5%.

`Cc1cccc(NC(=O)c2sc3nc4c(cc3c2N)CCCC4)c1`: the growth is 23.9%.

`O=C(/C=C/c1ccccc1)n1c(-c2ccc(Cl)cc2)nc2ccccc21`: the growth is -24.8% (active). With `COc1cc(Cn2c(-c3nonc3N)nc3ccccc32)ccc1C` the figure was 19.5%. With `Clc1ccc(-c2nc(-c3ccco3)cn3ccnc23)cc1` the figure was 50.1%.

Take `Oc1ccc(N=Cc2ccccc2)cc1`: the growth is 82%. For `CCCCCc1c(C)[nH]c(/C=c2\[nH]/c(=C3/C=c4ccccc4=N3)cc2OC)c1C`, the growth was -29.8% (active). Regarding `COc1cc2nc(Cl)nc(NCCO)c2cc1OC`, the growth is 99%.

`CCC1CCc2nc3sc(C(=O)Nc4ccccc4C)c(N)c3cc2C1` (centres undefined): the growth was 26.3%. Turning to `Cc1cc(Nc2nc(C(=O)Nc3ccccc3)nc3ccccc23)n[nH]1`, the growth was 29.5%.

Consider `c1ccc2nc(-c3ccc4ccccc4n3)ccc2c1`, for which the growth is 104%. For `Clc1nc2ccccc2nc1CI`, the growth is 74.9%. With `Cc1cccc(NC(=O)c2sc3nc4c(cc3c2N)CCC4)c1C`, the growth is 20.1%.

Turning to `Clc1cccc(Cl)c1Cn1c(-c2cncs2)nc2ccccc21`, the growth was 79.5%. With `Clc1ccc(/C=C/c2nc(N3CCOCC3)c3nc(Cl)c(Cl)cc3n2)cc1` the figure was 94.3%; with `Cc1cc(Nc2nc(-c3ccc(F)cc3)nc3ccccc23)n[nH]1`, 33.9%. With `COC(=O)[C@H]1[C@H](OC)[C@@H](OC(=O)/C=C/c2ccncc2)CC2CN3CCc4c([nH]c5cc(OC)ccc45)[C@@H]3C[C@@H]21` (some centres undefined) the figure was 75.5%; with `CN(C)c1ncc(-c2ccc(C(F)(F)F)cc2)c(NC2CCCCCC2)n1`, 77.4%; with `CC(=O)Nc1ccc(S(=O)(=O)N2C(=O)CCC2C(=O)Nc2ccccc2)cc1` (centres undefined), 45.8%.

The record behind these values is PubChem BioAssay (NCI).
